Experimental data: PubChem BioAssay (EPA / NIEHS)
Inconclusive results are not listed. A structure can be active in one record and inactive in another. Active and inactive are the calls of the source. The calls were made as follows: active = hit-call score of the fitted dose curve at least 0.9, where 1 is the maximum; inconclusive = response in the unintended direction; inactive = score below 0.9.

target: human Peroxisome Proliferator-activated Receptor delta (PPARd), PPARD (gene 5467) (UniProt Q03181); assay: ATG_PPARd_TRANS: Attagene TRANS-FACTORIAL HepG2 Assay for human Peroxisome Proliferator-activated Receptor delta (PPARd) (AID 2283002)
Description: ATG_TRANS is a cell-based, multiplexed-readout assay that uses HepG2, a human liver cell line, with measurements taken at 24 hours after chemical dosing in a 24-well plate.ATG_PPARd_TRANS is one of 30 assay component(s) measured or calculated from the ATG_TRANS assay. It is designed to make measurements of mRNA induction, a form of inducible reporter, as detected with fluorescence intensity signals by Reverse transcription polymerase chain reaction (RT-PCR) and Capillary electrophoresis technology.Data from the assay component ATG_PPARd_TRANS was analyzed into 1 assay endpoint. This assay endpoint, ATG_PPARd_TRANS, was analyzed in the positive analysis fitting direction relative to DMSO as the negative control and baseline of activity. Using a type of inducible reporter, measures of mRNA for gain-of-signal activity can be used to understand the reporter gene at the transcription factor-level as they relate to the gene PPARD. Furthermore, this assay endpoint can be referred to as a primary readout, because this assay has produced multiple assay endpoints where this one serves a reporter gene function. To generalize the intended target to other relatable targets, this assay endpoint is annotated to the nuclear receptor intended target family, where the subfamily is non-steroidal.
Human liver HepG2 cells are transiently transfected with multiple reporter transcription units (MRTUs) in 6-well plates using FuGene 6 reagent (Roche; 3 ml FuGene/1 mg DNA). The MRTU constructs are regulated by a cis-regulating element (promoter). […] A major difference between the CIS and TRANS system is that in CIS activities of endogenous TFs are measured, whereas the TRANS assay evaluates changes in activities of exogenous, chimeric NR-Gal4 proteins. […] At the end of 24 hour incubation, total RNA was isolated using TriZol reagent (Invitrogen). The isolated RNA is then reverse-transcribed using oligo(dT) primer and Mo-MLV reverse transcriptase (Invitrogen) with DNAse I (Ambion) treatment for 30 min. The one-tenth of the produced cDNA was amplified by PCR using Taq DNA polymerase (Invitrogen) and two reporter sequence-specific primers. The PCR products were fluorescently labeled by primer extension with 6-arboxyfluorescein (6-FAM) 5'-labeled reporter sequence-specific primer (2 min at 95 C, 20 s at 68 C and 10 min at 72 C) and these products were digested with 5U of HpaI (New England Biolabs) for 2h at 37 C. The fragments were purified using Qiaquick PCR columns (Qiagen), analyzed on an ABI 3130xL genetic analyzer (Applied Biosystems) with peak positions identified by using a set of X-rhodamine (ROX)-labeled MapMarker1000 molecular weight standards (BioVentures). The raw capillary electrophoresis data was processed using Attagraph software (Attagene).

human Peroxisome Proliferator-activated Receptor delta (PPARd), PPARD (gene 5467), sequence (Q03181 whole entry, looked up): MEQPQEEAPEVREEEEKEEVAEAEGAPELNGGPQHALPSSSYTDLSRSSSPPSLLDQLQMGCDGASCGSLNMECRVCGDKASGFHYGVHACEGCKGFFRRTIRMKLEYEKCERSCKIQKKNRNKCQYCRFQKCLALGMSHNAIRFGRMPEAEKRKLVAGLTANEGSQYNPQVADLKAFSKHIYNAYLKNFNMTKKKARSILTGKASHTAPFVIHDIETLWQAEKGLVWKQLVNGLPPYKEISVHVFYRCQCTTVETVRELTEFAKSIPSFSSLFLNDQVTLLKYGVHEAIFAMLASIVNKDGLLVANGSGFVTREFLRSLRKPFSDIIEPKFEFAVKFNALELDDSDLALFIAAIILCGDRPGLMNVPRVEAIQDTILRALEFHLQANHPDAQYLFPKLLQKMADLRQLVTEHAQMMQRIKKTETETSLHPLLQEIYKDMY

SMILES | outcome | AC50
CC(C)(C)c1ccc(O)cc1 | inactive | 
CCCCC(CC)COC(=O)c1c(Br)c(Br)c(Br)c(Br)c1C(=O)OCC(CC)CCCC (stereo not given) | inactive | 
O=[N+]([O-])c1cc(Cl)ccc1Cl | inactive | 
COP(=O)(CCC(=O)NCO)OC | inactive | 
Oc1ccc(I)cc1 | inactive | 
Cc1ccc2c(c1N)C(=O)c1ccccc1C2=O | inactive | 
Cc1ccc(O)cc1C | inactive | 
CC(C)(C)c1ccccc1OP(=O)(Oc1ccccc1)Oc1ccccc1 | inactive | 
O=P(OCC(Br)CBr)(OCC(Br)CBr)OCC(Br)CBr (stereo not given) | inactive | 
O=S(=O)(F)C(F)(F)C(F)(F)C(F)(F)C(F)(F)C(F)(F)C(F)(F)C(F)(F)C(F)(F)F | inactive | 
Cc1cccc(N)c1 | inactive | 
ClC(Cl)(Cl)c1ccccc1 | inactive | 
CCOS(=O)(=O)OCC | inactive | 
CCN(CC)C1CCCCC1 | inactive | 
O=S(=O)(c1ccc(O)cc1)c1ccc(O)cc1 | inactive | 
O=S1(=O)OCC2C(CO1)C1(Cl)C(Cl)=C(Cl)C2(Cl)C1(Cl)Cl (stereo not given) | inactive | 
O=C(O)C=CC(F)(C(F)(F)F)C(F)(F)F | inactive | 
CCCCN(CC)C(=O)SCCC | inactive | 
OCC1CO1 (stereo not given) | inactive | 
Clc1ccc(Oc2ccccc2)cc1 | inactive | 

SMILES | outcome | AC50
N#C/C=C/c1ccccc1 | inactive | 
O=P1(N(CCCl)CCCl)NCCCO1 (stereo not given) | inactive | 
[N-]=[N+]=[N-] | inactive | 
O=C(O)C(F)(OC(F)(F)C(F)(F)C(F)(F)F)C(F)(F)F (stereo not given) | inactive | 
CNC(=O)Oc1ccc(N(C)C)c(C)c1 | inactive | 
CC1=C(C(=O)Nc2ccccc2)S(=O)(=O)CCO1 | inactive | 
NC(=O)C(F)(F)C(F)(F)F | inactive | 
CCNc1nc(Cl)nc(NC(C)(C)C)n1 | inactive | 
O=C(CBr)OCc1ccccc1 | inactive | 
Nc1ccc([N+](=O)[O-])cc1Cl | inactive | 
COP(=O)(O)OC | inactive | 
CC(O)C#N (stereo not given) | inactive | 
CCOP(=S)(NC(C)C)Oc1ccccc1C(=O)OC(C)C (stereo not given) | inactive | 
O=P(Oc1ccccc1)(Oc1ccccc1)Oc1ccccc1 | inactive | 
COC(=O)C(F)(F)C(F)(F)OC(F)(C(F)(F)F)C(F)(F)OC(F)=C(F)F (stereo not given) | inactive | 15.4 µM (active)
OCC(F)(F)OC(F)(F)C(F)(F)OC(F)(F)C(F)(F)OC(F)(F)CO | inactive | 
CCCCN(CCCC)SN(C)C(=O)Oc1cccc2c1OC(C)(C)C2 | inactive | 
Nc1cc2c3c(c1)C(c1ccccc1)=N[C@@H](NC(=O)c1cccnc1)C(=O)N3CC2 | inactive | 
CCC1(c2ccccc2)C(=O)N=C(O)NC1=O (stereo not given) | inactive | 
